# Experimental data from PubChem BioAssay (NCATS).
# Records with an inconclusive call do not appear. A call without a number means that no potency is given here. Activity calls are given as the source filed them. The call rests on the fitted dose curve; in most records, active means well fitted curve in the direction sought with a large enough effect; inconclusive means small, poorly fitted or top-dose-only effect, or another doubt; inactive means no such curve, though single readings can be large; an effect the other way counts as inactive or inconclusive.
# Biological target: Aldehyde dehydrogenase, mitochondrial (Homo sapiens) (UniProt P05091)
# Assay: qHTS for Inhibitors of the Aldehyde Dehydrogenase Family (ALDH2) Primary screen (AID 2061308); further: nearly all actives have a fitted effect of over 55% in size
# Settings: ALDH2 enzyme inhibition qHTS, 1536-well; series mostly up to 56 µM
row,SMILES,Potency
1,CC(C)CC(O)C(=O)Nc1cc(C(F)(F)F)ccc1Cl (stereo not given),inactive
2,CCOC(=O)C1CCN(C(=O)C(C)(C)NC(=O)Nc2ccc3ccccc3c2)CC1,inactive
3,CC(C)CCn1c(CN2CCN(C(=O)C(C)C)CC2)nc2c1c(=O)n(C)c(=O)n2C,inactive
4,CCCn1c(-c2ccc(F)cc2)nc2c(NCCN(C)C)nc(C)nc21,inactive
5,Cc1ccnc(NC(=S)N2CC3CN(c4ccc(Cl)cc4C(F)(F)F)CC3C2)c1 (stereo not given),inactive
6,O=C(Nc1nc(-c2ccccc2)cs1)c1ccncc1NS(=O)(=O)c1cccs1,inactive
7,O=C(OCC#CCSc1nnc(-c2cccc3ccccc23)o1)c1cccc(C(F)(F)F)c1,inactive
8,CC(C)Oc1cccc(-c2ccnc(N3CCC(C(N)=O)CC3)n2)c1,inactive
9,Cc1nnc(-c2cnn(C)c2N)n1CCCn1cccc1,inactive
10,Cc1sc(NC(=O)Cc2ccc3c(c2)OCO3)nc1-c1ccc2c(c1)CCN2C(=O)c1ccccc1Cl,inactive
11,C=CCOc1cc(Cl)ccc1C(=O)NCCN(CC)CC,inactive
12,Cc1cc(C)nc(NC(=S)N2CCN(c3nc4ccccc4s3)CC2)c1,inactive
13,COc1cccc(C(=O)Nc2ccc([S+](=O)([O-])Nc3nccs3)cc2)c1O,inactive
14,Nc1ncnc2c1nc(N)n2[C@@H]1O[C@H](CO)[C@@H](O)[C@H]1O,inactive
15,O=C(Nc1nc(-c2ccccc2)cs1)c1ccccc1S(=O)(=O)Nc1nccs1,inactive
16,O=S(=O)(Nc1ccc(-c2ccccc2)cc1)c1ccc(NCc2ccc(Br)cc2O)cc1,inactive
17,O=S(=O)(Nc1nccs1)c1ccc(NCc2cc(Cl)ccc2O)cc1,inactive
18,O=c1c2ccc([N+](=O)[O-])cc2nc2sc(Nc3ccc4c(c3)CCC4)nn12,inactive
19,COc1ccccc1C1=Nn2c(nnc2-c2ccccc2OC)SC1,inactive
20,O=C(NCCCn1ccnc1)c1nn2c(C(F)(F)F)cc(-c3ccc(Br)cc3)nc2c1Cl,inactive

row,SMILES,Potency
1,CC(=O)Nc1sc2c(c1-c1ccc(F)cc1)CCNC2,inactive
2,O=C(O)c1ccc(-c2nn3c(=O)cc(N4CCNCC4)nc3s2)cc1,inactive
3,Cc1ccc(OCCn2c(CCNC(=O)c3ccc(Br)cc3)nc3ccccc32)cc1,inactive
4,CC(C)=CCC[C@](C)(O[C@@H]1O[C@H](CO[C@@H]2O[C@@H](CO)[C@H](O)[C@H]2O)[C@@H](O)[C@H](O)[C@H]1O)[C@H]1CC[C@]2(C)[C@@H]1[C@H](O)C[C@@H]1[C@@]3(C)CC[C@H](O[C@@H]4O[C@H](CO)[C@@H](O)[C@H](O)[C@H]4O[C@@H]4O[C@H](CO)[C@@H](O)[C@H](O)[C@H]4O)C(C)(C)[C@@H]3CC[C@]12C,inactive
5,CN(C)[C@@H]1CCN(c2cccc(Nc3nn4c(=O)c5ccccc5nc4s3)c2)C1,inactive
6,OCc1ccnc(NC(=S)N2CCN(c3cccc(C(F)(F)F)c3)CC2)c1,inactive
7,Cc1c(Cl)cccc1S(=O)(=O)Nc1nc(NCCc2ccccc2)nc2c1CN(Cc1ccccc1)CC2,inactive
8,O=C(OCC#CCSc1nnc(-c2cccc3ccccc23)o1)c1ccc(F)cc1,inactive
9,O=C(Nc1nc(-c2ccccc2)cs1)c1ccccc1[N+](=O)[O-],inactive
10,CN(C)c1ccc(C2N=C(Nc3nc4ccccc4o3)NC3=C2C(=O)CCC3)cc1 (stereo not given),inactive
11,Cc1ccc(S(=O)(=O)Nc2ccccc2C(=O)Nc2nc(-c3ccc(Cl)cc3)cs2)cc1,inactive
12,O=C1Cc2cc(S(=O)(=O)N3CCN(c4cccc(C(F)(F)F)c4)CC3)ccc2N1,inactive
13,O=C(Nc1ccc(Oc2ccccc2)cc1)Nc1nnc(-c2ccncc2)s1,inactive
14,CCCn1c(-c2ccc(F)cc2)nc2c(NC(C)CN(C)C)nc(C)nc21 (stereo not given),inactive
15,CCCCNc1nc(C)nc2c1nc(-c1ccccc1)n2CC1CCCN1CC (stereo not given),inactive
16,O=C(c1ccc2c(c1)ncn2-c1ccccc1)N1CCCCC1,inactive
17,Cc1ccc(-n2nc3c(N4CCCC(C(=O)NCc5ccccc5C)C4)nnc(C)c3c2C)cc1 (stereo not given),inactive
18,Cc1ccc(S(=O)(=O)Nc2cc([N+](=O)[O-])ccc2C(=O)Nc2nc(-c3ccccc3)cs2)cc1,inactive
19,N#Cc1ccccc1-c1csc(N2CCC(C(N)=O)CC2)n1,inactive
20,O=S(=O)(NCc1ccccc1F)c1ccc(O)c2ncccc12,inactive

# Biological target: Retinaldehyde dehydrogenase 3 (Homo sapiens) (UniProt P47895)
# Assay: qHTS for Inhibitors of the Aldehyde Dehydrogenase Family (ALDH1A3) Primary screen (AID 2061315)
# Settings: ALDH inhibition qHTS; series mostly up to 56 µM
row,SMILES,Potency
1,CC(C)CC(O)C(=O)Nc1cc(C(F)(F)F)ccc1Cl (stereo not given),inactive
2,CCOC(=O)C1CCN(C(=O)C(C)(C)NC(=O)Nc2ccc3ccccc3c2)CC1,inactive
3,CC(C)CCn1c(CN2CCN(C(=O)C(C)C)CC2)nc2c1c(=O)n(C)c(=O)n2C,inactive
4,CCCn1c(-c2ccc(F)cc2)nc2c(NCCN(C)C)nc(C)nc21,inactive
5,Cc1ccnc(NC(=S)N2CC3CN(c4ccc(Cl)cc4C(F)(F)F)CC3C2)c1 (stereo not given),inactive
6,O=C(Nc1nc(-c2ccccc2)cs1)c1ccncc1NS(=O)(=O)c1cccs1,inactive
7,O=C(OCC#CCSc1nnc(-c2cccc3ccccc23)o1)c1cccc(C(F)(F)F)c1,inactive
8,CC(C)Oc1cccc(-c2ccnc(N3CCC(C(N)=O)CC3)n2)c1,inactive
9,Cc1nnc(-c2cnn(C)c2N)n1CCCn1cccc1,inactive
10,Cc1sc(NC(=O)Cc2ccc3c(c2)OCO3)nc1-c1ccc2c(c1)CCN2C(=O)c1ccccc1Cl,inactive
11,C=CCOc1cc(Cl)ccc1C(=O)NCCN(CC)CC,inactive
12,Cc1cc(C)nc(NC(=S)N2CCN(c3nc4ccccc4s3)CC2)c1,inactive
13,COc1cccc(C(=O)Nc2ccc([S+](=O)([O-])Nc3nccs3)cc2)c1O,inactive
14,Nc1ncnc2c1nc(N)n2[C@@H]1O[C@H](CO)[C@@H](O)[C@H]1O,inactive
15,O=C(Nc1nc(-c2ccccc2)cs1)c1ccccc1S(=O)(=O)Nc1nccs1,inactive
16,O=S(=O)(Nc1ccc(-c2ccccc2)cc1)c1ccc(NCc2ccc(Br)cc2O)cc1,inactive
17,O=S(=O)(Nc1nccs1)c1ccc(NCc2cc(Cl)ccc2O)cc1,inactive
18,O=c1c2ccc([N+](=O)[O-])cc2nc2sc(Nc3ccc4c(c3)CCC4)nn12,inactive
19,COc1ccccc1C1=Nn2c(nnc2-c2ccccc2OC)SC1,inactive
20,O=C(NCCCn1ccnc1)c1nn2c(C(F)(F)F)cc(-c3ccc(Br)cc3)nc2c1Cl,inactive

row,SMILES,Potency
1,CC(=O)Nc1sc2c(c1-c1ccc(F)cc1)CCNC2,inactive
2,O=C(O)c1ccc(-c2nn3c(=O)cc(N4CCNCC4)nc3s2)cc1,inactive
3,Cc1ccc(OCCn2c(CCNC(=O)c3ccc(Br)cc3)nc3ccccc32)cc1,inactive
4,CC(C)=CCC[C@](C)(O[C@@H]1O[C@H](CO[C@@H]2O[C@@H](CO)[C@H](O)[C@H]2O)[C@@H](O)[C@H](O)[C@H]1O)[C@H]1CC[C@]2(C)[C@@H]1[C@H](O)C[C@@H]1[C@@]3(C)CC[C@H](O[C@@H]4O[C@H](CO)[C@@H](O)[C@H](O)[C@H]4O[C@@H]4O[C@H](CO)[C@@H](O)[C@H](O)[C@H]4O)C(C)(C)[C@@H]3CC[C@]12C,inactive
5,CN(C)[C@@H]1CCN(c2cccc(Nc3nn4c(=O)c5ccccc5nc4s3)c2)C1,inactive
6,OCc1ccnc(NC(=S)N2CCN(c3cccc(C(F)(F)F)c3)CC2)c1,inactive
7,Cc1c(Cl)cccc1S(=O)(=O)Nc1nc(NCCc2ccccc2)nc2c1CN(Cc1ccccc1)CC2,inactive
8,O=C(OCC#CCSc1nnc(-c2cccc3ccccc23)o1)c1ccc(F)cc1,inactive
9,O=C(Nc1nc(-c2ccccc2)cs1)c1ccccc1[N+](=O)[O-],inactive
10,CN(C)c1ccc(C2N=C(Nc3nc4ccccc4o3)NC3=C2C(=O)CCC3)cc1 (stereo not given),inactive
11,Cc1ccc(S(=O)(=O)Nc2ccccc2C(=O)Nc2nc(-c3ccc(Cl)cc3)cs2)cc1,inactive
12,O=C1Cc2cc(S(=O)(=O)N3CCN(c4cccc(C(F)(F)F)c4)CC3)ccc2N1,inactive
13,O=C(Nc1ccc(Oc2ccccc2)cc1)Nc1nnc(-c2ccncc2)s1,inactive
14,CCCn1c(-c2ccc(F)cc2)nc2c(NC(C)CN(C)C)nc(C)nc21 (stereo not given),inactive
15,CCCCNc1nc(C)nc2c1nc(-c1ccccc1)n2CC1CCCN1CC (stereo not given),inactive
16,O=C(c1ccc2c(c1)ncn2-c1ccccc1)N1CCCCC1,inactive
17,Cc1ccc(-n2nc3c(N4CCCC(C(=O)NCc5ccccc5C)C4)nnc(C)c3c2C)cc1 (stereo not given),inactive
18,Cc1ccc(S(=O)(=O)Nc2cc([N+](=O)[O-])ccc2C(=O)Nc2nc(-c3ccccc3)cs2)cc1,inactive
19,N#Cc1ccccc1-c1csc(N2CCC(C(N)=O)CC2)n1,inactive
20,O=S(=O)(NCc1ccccc1F)c1ccc(O)c2ncccc12,inactive
